PubChem BioAssay AID1508625 (Wald Lab, School of Medicine, Case Western Reserve …, 2021)

Assay: enhancers of NK cell killing of ovarian tumor cells, primary screen, imaging, OVCAR3, primary NK cells, calcein-AM imaging (AID 1508625);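 note: compound given to NK cells 16 h before adding targets at 1.5 to 1 ratio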
Conditions: OVCAR3 lysis by primary NK cells, at 5 µM; z-score: measured here: robust Z-score, single-point normalisation

SMILES	z-score	corrected activity, negative = more killing [%]
CCOc1ccc2nc(SCCC(=O)Nc3ccc(OC)cc3)sc2c1	-2.99	-5.58
CC1CCC(NC2CCCc3c2[nH]c2ccc([N+](=O)[O-])cc32)C1 (stereo not drawn)	1.59	3.64
O=C(CCCCCn1c(=S)[nH]c2cc3c(cc2c1=O)OCO3)N1CCN(c2ccc(Cl)cc2)CC1	-0.597	-2.25
CSc1nnc2c(n1)OC(c1ccc(C(=O)O)cc1)Nc1ccccc1-2 (stereo not drawn)	-0.616	-1.74
CCCC(=O)Nc1cc(-c2nc3ccc(C)cc3o2)ccc1Cl	-1.43	-2.67
CC(C)(C)C1CCC(=O)C(C2(O)C(=O)Nc3ccc(Br)cc32)C1 (stereo not drawn)	-0.998	-3.34
CCOc1cc(C(=S)N2CCCCC2)ccc1OC(=O)c1ccc(OC)cc1	-2.2	-5.85
Cc1ccc(-n2c(SCC(=O)Nc3cccc(F)c3)nc3c(c2=O)SCC3)cc1	-0.864	-3.47
O=C(Nc1ccc(Br)cc1)C1CCN(S(=O)(=O)c2cccc3nonc23)CC1	-0.893	-3.15
COc1cccc(-c2nnc(-c3ccc([N+](=O)[O-])cc3)o2)c1	0.417	1.18
Cc1ccc(OCCCCNC2CCCCC2)c(C)c1	2.34	4.21
CCOc1ccc(Br)cc1S(=O)(=O)N1CCN(c2ccc(C)cc2C)CC1	-0.676	-1.21
Cc1ccccc1-n1nnnc1C(c1ccccc1)N(C)Cc1ccc(Cl)c(Cl)c1 (stereo not drawn)	-0.695	-1.59
COc1ccccc1N1C(=O)C2C(C(C)=O)=NN(c3ccc(Cl)cc3)C2C1=O (stereo not drawn)	-0.704	-1.87
CCC(=O)Nc1ccc(Cl)c(NC(=O)COc2ccc(Br)cc2)c1	-0.00304	-0.00546
Cc1ccccc1C(=O)Nc1ccc(C(=O)O)cc1NC(=O)c1ccccc1C	-0.197	-0.368
COCCN(CCOC)C(=O)c1cc2c(=O)n3ccccc3nc2s1	-0.502	-1.77
CC1CCCC(C(=O)OCc2ccccc2)N1 (stereo not drawn)	-1.64	-4.16
COc1cc2nc(SCC(=O)Nc3cc(C(F)(F)F)ccc3Cl)n(Cc3ccco3)c(=O)c2cc1OC	-1	-3.79
CCOc1ccc2nc(SCC(=O)Nc3ccccc3C(=O)O)sc2c1	-1.75	-4.64

SMILES	z-score	corrected activity, negative = more killing [%]
Cc1ccc(C=C(NC(=O)c2ccc(C)cc2)c2nc3ccccc3[nH]2)cc1	-0.73	-1.41
O=C1CCC(=O)N1c1ccc(NCc2ccc(Cl)cc2)c([N+](=O)[O-])c1	-1.63	-4.48
O=C1NC(=S)SC1=Cc1cc(Cl)ccc1O	-1.87	-4.39
CCOc1ccc(S(=O)(=O)Nc2ccc(Cl)cc2)c2cccnc12	-0.989	-3.11
COCCCNC(=O)c1cc(OC)c(OC)c(OC)c1	-2.27	-10.8
C#CCN1C(=O)C(O)(CC(=O)c2cccc3ccccc23)c2ccccc21 (stereo not drawn)	-2.06	-5.41
CCC(=O)c1ccc(OCC(=O)O)c(OC)c1	-0.171	-0.458
COC(=O)c1ccc(-n2nnnc2SCC(=O)Nc2ccc(F)cc2)cc1	-2	-6.69
COc1ccc(Cn2c(=S)[nH]c3cc(C(=O)NCc4ccccc4Cl)ccc3c2=O)cc1	-3.45	-10.8
O=C(NCCc1ccccc1Cl)C1CC(=O)N(C2CCCCC2)C1 (stereo not drawn)	-1.04	-2.73
CCOC(=O)c1ccc(NC(=O)C2CCN(C(=O)c3cccs3)CC2)cc1	-2.48	-6.67
O=C1C(=O)N(CCCN2CCOCC2)C(c2ccco2)C1=C(O)c1ccc(F)cc1 (stereo not drawn)	-1.86	-4.3
CC1CCN(CCCCCOc2ccccc2Br)CC1	-0.0828	-0.201
COCCNCCCSc1ccc(Cl)cc1	-0.737	-1.98
COc1ccccc1OCc1cccc([N+](=O)[O-])c1	-3.15	-5.65
Cc1cc(C)n(C(=O)c2nn(C)cc2I)n1	-0.913	-2.43
Cc1cc2c(cc1C)NC(c1coc3ccc(Cl)cc3c1=O)C1=C(CC(C)(C)CC1=O)N2 (stereo not drawn)	-0.968	-2.17
COc1ccc(C(=O)N2N=C(C3CCCCC3)CC2(O)C(F)(F)F)cc1OC (stereo not drawn)	-1.58	-5.29
O=C(c1cc(-c2ccc3c(c2)OCO3)nc2ccccc12)N1CCN(Cc2ccc3c(c2)OCO3)CC1	-1.37	-3.33
